# Screening data deposited in PubChem BioAssay by National Center for Advancing Translational Sciences (NCATS).
# Sm TGR inh = blocks Schistosoma mansoni thioredoxin glutathione reductase; Potency, µM (highest dose often 114 µM), for the others: top-dose activity change, negative = inhibition, hits mostly inhibitors; purified TGR, DTNB reduction, TNB absorbance 405 nm; Q962Y6; 360,000 tested, 3% active; further: nearly all actives have a fitted effect of over 60% in size
#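 Kinetic colorimetric format: TGR-catalysed, NADPH-driven DTNB reduction monitored via TNB absorbance. Enzyme dispensed at 20 nM; compound exposure 15 min at room temperature before reaction start.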
# AmpC no deterg = inhibitors of E. coli AmpC beta-lactamase without detergent. Potency, µM (series often up to 57.1 µM), without a hit: at the top dose activity change, negative = inhibition, actives largely listed as inhibitors. P00811. AmpC nitrocefin hydrolysis, absorbance 480 nm, 0.0001% Triton. 330,000 tested, 0.52% active. AID 485341;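 further: plate controls were no compound for no effect and no enzyme for full effect; nearly all actives have a fitted effect of over 20% in size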
# Target sequence (P00811 whole entry, looked up): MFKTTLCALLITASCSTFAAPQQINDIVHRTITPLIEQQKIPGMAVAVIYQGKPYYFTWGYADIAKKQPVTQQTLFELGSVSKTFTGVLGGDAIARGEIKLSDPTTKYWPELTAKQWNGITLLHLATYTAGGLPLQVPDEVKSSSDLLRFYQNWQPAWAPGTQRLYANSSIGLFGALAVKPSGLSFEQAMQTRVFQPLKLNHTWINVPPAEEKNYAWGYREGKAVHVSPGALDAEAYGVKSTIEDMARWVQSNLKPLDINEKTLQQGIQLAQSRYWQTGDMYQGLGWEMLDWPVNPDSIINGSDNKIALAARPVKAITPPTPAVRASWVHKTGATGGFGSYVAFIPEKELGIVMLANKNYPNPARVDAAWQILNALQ
#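 20 mM phosphate pH 7.0 + 0.01% (detergent screen) or 0.0001% Triton X-100; 5.3 nM AmpC reagent; cpd preinc 15 min RT; nitrocefin (800 uM stock) to start; A480 q20 s × 4 min; Activity was normalised to no-enzyme and no-compound control wells.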
# AmpC detergent = blocks E. coli AmpC beta-lactamase in detergent assay; Potency, µM (top dose mostly 114 µM), without a hit: top-dose activity change, negative = inhibition, hits mostly inhibitors; P00811; AmpC hydrolysis of nitrocefin, absorbance 480 nm, 0.01% Triton; 370,000 tested, 0.041% active; AID 485294;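 further: 0% = no-compound wells and -100% = no-enzyme wells; nearly all actives have a fitted effect of over 25% in size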
#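 AmpC (5.3 nM in the dispensed reagent) in 20 mM phosphate pH 7.0 with 0.01% (detergent screen) or 0.0001% Triton X-100 was preincubated with compounds for 15 min at room temperature. Nitrocefin was then added from an 800 uM solution, and hydrolysis was followed at 480 nm.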
# Numbers without * were called inactive; ? = inconclusive; . = no result given. Sampled rows, rich in hits. Any-hit rate of the full collection: about 3.3%. The call rests on the fitted dose curve; in most records, active means well fitted curve in the direction sought with a large enough effect; inconclusive means small, poorly fitted or top-dose-only effect, or another doubt; inactive means no such curve, though single readings can be large; an effect the other way counts as inactive or inconclusive. Unless noted, on the % scale 0 is the no-effect control and ±100 the full control effect; potency means the concentration at half of the fitted maximal effect.
SMILES,Sm TGR inh,AmpC no deterg,AmpC detergent
Cc1ccc2c(c1)-c1onc(C(=O)N(C)c3ccc(F)cc3)c1CO2,-4%,.,16%
Cc1cccc(CCNC(=O)C2CCN(S(=O)(=O)c3c(C)nn(C)c3C)CC2)c1,8%,35%,?
CC(C)c1ccc(S(=O)(=O)NCc2nc3cccnc3n2Cc2ccc(F)cc2)cc1,8%,.,0%
CCOc1cc(C2c3c(-c4cc(C)ccc4O)n[nH]c3C(=O)N2CCCOC(C)C)ccc1O (configuration not stated),8%,.,-8%
CC(C)C(CC(=O)NCc1ccco1)c1ccco1 (configuration not stated),22µM*,0%,-1%
O=C1NN(c2ccccc2)C(=O)/C1=C/c1ccc(-c2ccc(C(=O)O)cc2)o1,-32%,-32%,?
CCN(CC)c1ccc(NC(=O)CSc2ccsc2[N+](=O)[O-])c(C)c1,-25%,-34%,?
Cc1ccc2nsnc2c1NC(=O)c1ccc(-c2cc(Cl)ccc2Cl)o1,40µM*,18%,-1%
Cc1ccc(SCc2cc(=O)c3c(=O)n(-c4ccccc4)[nH]c3[nH]2)cc1,-35%,-43%,-12%
CCc1ccc(NC(=O)CC2C(=O)N(c3cccc(C)c3)C(=O)N2Cc2cccc(OC)c2)cc1 (configuration not stated),0%,.,-6%
COc1cccc(NC(=S)Nc2cccnc2)c1,40µM*,-18%,-9%
CCOc1ccccc1NC(=O)Nc1cc2c(cc1N1CCCCC1)n(CC)c(=O)n2CC,-12%,.,-2%
Cc1cccc(NC(=O)/C(C#N)=C/c2ccccc2O)n1,89µM*,-9%,-5%
CCc1ccc(NC(=O)C2=CC(c3cccs3)=NS(=O)(=O)N2C)cc1,0%,18µM*,-10%
Cc1ccc(-c2cc(C(=O)OCC(=O)c3ccccc3)c3cccc(Cl)c3n2)cc1,-1%,.,3%
CC(C)Sc1oc(-c2ccco2)nc1S(=O)(=O)c1ccccc1,?,-26%,-16%
O=C(NCc1ccccc1)c1ccc(CSc2nc3cccnc3n2Cc2cccc(F)c2)cc1,4%,.,6%
C=Cc1ccc(CSc2nc(-c3ccc(OC)cc3)nc3c2Cc2c(CO)cnc(C)c2O3)cc1,-2%,.,14%
O=C(/C=C/c1ccco1)NC(=S)Nc1cccc([N+](=O)[O-])c1,45µM*,-27%,-2%
Cc1cc(-c2ccco2)n(CC(=O)NCc2ccco2)n1,40µM*,-18%,-14%
CCOC(=O)C(C)Sc1nnc2ccc3ccccc3n12 (configuration not stated),-3%,.,14%
COC(=O)CN1C(=O)CSc2ccc(S(=O)(=O)Nc3ccc(C)c(Cl)c3)cc21,6%,.,-1%
O=C(O)c1ccccc1-n1ncc2c1/C(=C/c1ccc(Cl)cc1)CC2,14µM*,-30%,4%
CCCn1nc(NC(=O)c2ccco2)c2cc3ccc(C)cc3nc21,?,-1%,-5%
NC(=S)NNc1ccc(Cl)c(Cl)c1,2µM*,-16%,4%
SMILES,Sm TGR inh,AmpC no deterg,AmpC detergent
CCN1CCN(CC(=O)Nc2ccc(C(C)=O)cc2)CC1,?,1%,2%
CCc1ccc(CNC(=O)CN2C(=O)CSc3c2c(C)nn3-c2ccccc2)cc1,-10%,.,-11%
Cc1ccc(C)c(Cn2c3ccccc3c3cnn(CC(=O)NCC(C)c4ccccc4)c(=O)c32)c1 (configuration not stated),-12%,.,27%
COc1ccc(C2=CC3=C(Br)C(=O)C(C)(OC(=O)c4ccco4)C(=O)C3=CO2)cc1 (configuration not stated),5µM*,-28%,-3%
COC(=O)c1c(C(=O)OC)c(-c2ccc(C)cc2)n2c1CCC2,8%,30%,0%
O=C(Nc1ccc(Cl)c(Cl)c1)c1ccc(Cl)c(Cl)c1,16%,-25%,-13%
CCOC(=O)C1CCC(CN(Cc2ccc(Cl)cc2)S(=O)(=O)c2cc(Cl)cc(Cl)c2)CC1 (configuration not stated),3%,.,9%
CC(C)(C)c1ccc(-c2nc(S(=O)(=O)c3ccccc3)c(N3CCOCC3)o2)cc1,5%,.,21%
Cc1ccc(N(Cc2cccs2)C(=O)c2ccco2)cc1,0%,.,22%
CC(=O)Nc1ccc(S(=O)(=O)c2cc(O)ccc2O)cc1,6.3µM*,-22%,1%
Cc1ccc2cccc(OCCCOc3ccccc3F)c2n1,-24%,82%,-12%
O=[N+]([O-])c1c(NCCCO)cc(Sc2nc3ccccc3s2)c2nonc12,-8%,-14%,-2%
COc1ccccc1CNc1ncnc2onc(-c3ccc(F)cc3)c12,3%,.,4%
CC(C)=CC(=O)OCC(=O)Nc1nc(C)c(Cl)cc1Cl,25%,-21%,?
COc1ccc(-n2nnnc2C2CCN(S(=O)(=O)c3ccc(C(C)(C)C)cc3)CC2)cc1,0%,.,18%
CC(CCc1ccco1)NC(=O)Cn1ncc2c1-c1ccccc1OC2 (configuration not stated),50µM*,4%,?
Cc1ccc2oc(=O)c3cnn(CC(=O)Nc4ccc(Br)cc4C)c3c2c1,0%,.,1%
COc1ccc(N2C(=O)/C(=C/c3cc(C)n(-c4ccc(C)cn4)c3C)C(=O)NC2=S)c(OC)c1,?,-12%,-2%
CCOc1ccc(CNC(=O)Cn2cc3c(n2)-c2c(oc(C(=O)N4CCOCC4)c2C)CC3)cc1,-13%,.,-3%
O=C(NCc1ccco1)[C@@H]1CSC2c3ccccc3C(=O)N21 (some centres not stated),32µM*,-17%,1%
COc1ccccc1C(c1c(O)cc(C)n(Cc2ccco2)c1=O)N1CCCCC1 (configuration not stated),7.1µM*,.,-4%
Cc1ccc(Nc2c3c(nc4nncn24)CCC3)c(C)c1,-10%,.,0%
COc1ccc(OC)c(NCc2cccn2-c2nnc(N3CCCCC3)s2)c1,-15%,.,5%
c1ccc(Nc2scc(-c3ccccc3)[n+]2Cc2ccco2)cc1,40µM*,-19%,5%
O=C(NCc1ccco1)c1ccccc1F,45µM*,-17%,0%
SMILES,Sm TGR inh,AmpC no deterg,AmpC detergent
COc1ccc(-c2cc(C(=O)Nc3ccn(Cc4ccc(C)cc4)n3)no2)cc1OC,6%,.,20%
Cc1cc(OCCCn2c(CCNC(=O)C3CCCCC3)nc3ccccc32)ccc1Cl,-5%,.,5%
CCn1c(CN2CCN(c3ccc(OC)cc3)CC2)nc2cc(S(=O)(=O)N(C)C)ccc21,-17%,71%,-1%
O=C(N/N=C/c1ccc(Br)s1)c1ccco1,1%,-12%,-7%
COc1ccc(C2/C=C\CN(C(=O)C3CC3)CC(=O)N2Cc2ccc(F)cc2)cc1 (configuration not stated),-2%,37%,-2%
CCNC(=S)NNc1ccccc1,14µM*,-6%,-1%
CN(c1nnc(NC(=O)Nc2ccc(Br)cc2)s1)C1CCCCC1,6%,.,13%
CCC(C)NC(=O)c1ccccc1NC(=O)CN1C(=O)c2cccc3cccc1c23 (configuration not stated),0%,.,-6%
NNC(=O)CCCNc1ncc(C(F)(F)F)cc1Cl,36%,0%,5%
O=C(NCCSCc1ccco1)Nc1ccccc1,35µM*,?,-3%
CN1C(=O)c2ccccc2Sc2ccc(NC(=O)c3ccccc3F)cc21,1%,.,-3%
COCCCNC(=O)c1c(N)n(Cc2ccco2)c2nc3ccccc3nc12,4µM*,91%,-1%
